In PubChem BioAssay (NCI) one finds growth data, which are given here for 14 molecules.

The panel holds about 83,000 compounds, 20% with a hit somewhere; the sample as a whole holds those more often.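 Activity criterion: percent growth below 10, measured after cells in 96-well plates were exposed to a single compound concentration for 48 hours.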 Values without a mark were called inactive. Active and inactive are the calls of the source.

For this test, the system named is MDA-MB-468 breast. Kind of test: NCI-60 one-dose screen, 48 h (100 = growth as untreated, 0 = no growth, -100 = all killed). The conditions noted are these: 10 µM unless noted.
On to `O=C1COCCN1c1ccc(Nc2nc(Cl)nc(N3CCOCC3)n2)cc1`, for which the growth was 87.2%.

Turning to `Clc1cc(Cl)cc(N2N=C(c3cccc(Nc4ccncc4)c3)CC2c2ccccc2)c1` (centres undefined), the growth is 37.9%.

`CC(=O)O[C@]1(C(C)=O)CCC2C3C[C@H](C)C4=CC(=O)CC[C@]4(C)C3CC[C@@]21C` (some centres undefined): the growth was 86.4%.

On to `CCCCCCCCCCCCCCCCCBr`, for which the growth is 99.8%.

Regarding `COc1ccc2c(c1)sc1nc(-c3ccccc3)c(-c3cccnc3)n12`, the growth was 90.1%.

For the molecule `CN(Cc1cccc(C(F)(F)F)c1)C(=O)[C@@H](CC(=O)N1CCC(N2CCCCC2)CC1)N1C(=O)[C@@H](N2C(=O)OC[C@@H]2c2ccccc2)[C@H]1/C=C/c1ccccc1`, the growth was 60.5%.

As for `C/C(=N/N)c1nnn(-c2ccc(Br)cc2)c1C`, the growth is 94.8%.

In the case of `O=C(Nc1ccccc1C(=O)N/N=C(\c1ccccc1)c1ccccn1)c1ccc(F)cc1`, the growth was 5.1% (active).

As for `COc1cccc(-c2nc3sccn3c2-c2ccnc(NCCCNS(=O)(=O)c3ccc(F)cc3)n2)c1`, the growth is 47.9%.

Consider `CCCN(CCC)CCC(O)c1cc2c(c3ccccc13)CCCC2` (centres undefined), for which the growth is 72.2%.

Take `O=S(=O)(Nc1ccccc1Cl)c1ccc(-c2cnc(C3CC3)o2)cc1`: the growth was 6.43% (active).

With `Cc1ccc(NC(=S)N/C=C(\c2ccccc2)S(=O)Cc2ccccc2)c(C)c1` (centres undefined), the growth is 100%.

Consider `O=C1Cc2cc(CCN3CCN(c4nsc5ccccc45)CC3)c(Cl)cc2N1`, for which the growth is 49.1%.

On to `CC[C@H](C)[C@@H]1NC(=O)[C@H]([C@@H](C)O)NC(=O)C(Cc2ccccc2)NC(=O)[C@@H]2CCCN2C(=O)C(C(C)C)NC(=O)C(Cc2ccccc2)NC(=O)CNC(=O)[C@@H]2CCCN2C1=O` (some centres undefined), for which the growth was 53%.
